DT40 TDP1 CPT – DT40-hTDP1 cell growth loss with CPT; chicken DT40 Tdp1-/-;hTDP1 cells + 20 nM CPT, ATP luminescence, 48 h; Potency, µM (doses to about 46.2 µM), for inactives: at the top dose activity change, negative = growth inhibition, usual class: inhibitors; hit rate 12% among 420,000; AID 686979; also: potency is read from the fitted curve at half-maximal effect; nearly all actives have a fitted effect of over 55% in size
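Cell growth measured by CellTiter-Glo luminescence after a minimum 48 h, 37 C compound exposure with 20 nM CPT in Tdp1-knockout DT40 cells stably expressing hTDP1, seeded 400/well; qHTS titration format.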
Giardia kill – Giardia lamblia killing | activity change, % at 7.66 µM, hits read low | Giardia lamblia trophozoite viability | hit rate 0.15% among 340,000 | AID 540267; in the data active = activity change below about -80%; inconclusive = between about -30% and that limit;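 also: parasites exposed to compound for two days anaerobically before the ATP read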
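Giardia trophozoites, 100 cells per well, were exposed to compounds for 48 hrs at 37 deg C under anaerobic conditions; viability was then read as ATP content by bioluminescence after 15-30 min at room temperature.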
TDP1 cell noCPT – qHTS for Inhibitors of human tyrosyl-DNA phosphodiesterase 1 (TDP1): qHTS in cells in absence of CPT | DT40 Tdp1-/- hTDP1 cells, no CPT, ATP luminescence, 48 h | Potency, µM (series often up to 46.2 µM), without a hit: at the top dose activity change, negative = growth inhibition, hits mostly inhibitors | hit rate 15% among 420,000; also: potency is read from the fitted curve at half-maximal effect; nearly all actives have a fitted effect of over 55% in size
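Cells were dispensed at 400 per well, compounds added by pin tool, plates incubated ≥48 hr at 37 °C, then CellTiter-Glo added for 30 min at room temperature before luminescence reading. Line: DT40 Tdp1-/- complemented with hTDP1; camptothecin omitted.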
ELG1 DNA repair – inhibitors of ELG1-dependent DNA repair in HEK293T cells; HEK293T ELG1-luciferase reporter, luminescence, 16 h; DNA damage induced by 5-fluorouridine; Potency, µM (doses to about 46.1 µM), for inactives: top-dose activity change, negative = inhibition, most hits filed as inhibitors; hit rate 2.3% among 330,000; AID 504467; also: potency is read from the fitted curve at half-maximal effect; nearly all actives have a fitted effect of over 55% in size
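Step one: seed 2,000 cells per well. Step two: pin-transfer compound or DMSO alongside 5-fluorouridine. Step three: incubate 16 hr, 37 °C, 5% CO2. Step four: add ONE-Glo, wait 30 min, read luminescence.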
TDP1 block – TDP1 (human) enzyme inhibition; recombinant TDP1, AlphaScreen DNA substrate cleavage; hit rate 0.28% among 350,000; Potency, µM (titrated, usually from 130 µM), without a hit: at the highest dose activity change, negative = inhibition, actives largely listed as inhibitors; also: potency is read from the fitted curve at half-maximal effect; nearly all actives have a fitted effect of over 40% in size
Target sequence (Q9NUW8 whole entry, looked up): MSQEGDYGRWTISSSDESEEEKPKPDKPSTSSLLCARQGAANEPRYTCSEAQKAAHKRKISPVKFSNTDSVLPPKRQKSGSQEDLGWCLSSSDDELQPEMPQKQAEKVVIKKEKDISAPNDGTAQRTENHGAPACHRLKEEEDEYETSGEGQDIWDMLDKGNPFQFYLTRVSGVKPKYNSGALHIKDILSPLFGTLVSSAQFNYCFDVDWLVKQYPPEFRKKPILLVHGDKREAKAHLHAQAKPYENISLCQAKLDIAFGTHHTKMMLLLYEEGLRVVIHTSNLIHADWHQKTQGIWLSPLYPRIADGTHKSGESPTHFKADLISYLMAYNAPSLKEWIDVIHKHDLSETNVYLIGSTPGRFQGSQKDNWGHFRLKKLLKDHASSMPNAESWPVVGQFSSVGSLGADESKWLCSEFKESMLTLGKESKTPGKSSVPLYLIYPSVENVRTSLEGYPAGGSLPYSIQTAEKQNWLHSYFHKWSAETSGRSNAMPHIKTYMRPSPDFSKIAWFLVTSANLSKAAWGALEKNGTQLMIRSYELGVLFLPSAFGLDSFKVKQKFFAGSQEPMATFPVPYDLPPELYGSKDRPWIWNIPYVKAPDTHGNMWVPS
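Recombinant human Tdp1 (E. coli-expressed, 1 nM final) preincubated with compounds 15 min at room temperature, then 5'-biotin/3'-phosphotyrosine-FITC DNA substrate (15 nM final) added for 5 min. AlphaScreen beads (10 ug/ml final) added 10 min; cleavage lowers signal.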
IL1B secr inh – inhibitors of inflammasome signaling (IL-1 beta secretion). THP-1 LPS/ATP IL-1B secretion, AlphaLISA, 16 h; hits give low values. hit rate 4.7% among 360,000. activity change, % at 57.5 µM; in the data active = activity change below about -50%; inconclusive = mostly about -30% to -49%
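THP-1 cells pretreated 1 hr with compounds (up to 57.5 uM final), then stimulated with LPS (250 ng/mL final) plus ATP (1.25 mM final); secreted IL-1B measured by AlphaLISA after 16 hr, decreased signal indicating inhibition.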
* marks the source's active call; other numbers are inactive results; ? = inconclusive; . = no result given; [ ] = dose if it differs, or a comment. Compounds with a hit are over-represented: about 19% of the library has one in this group of screens. Unless noted, calls follow the shape of the dose curve; as a rule, active = well fitted curve in the direction sought with a large enough effect; inconclusive = small, poorly fitted or top-dose-only effect, or another doubt; inactive = no such curve, though single readings can be large; an effect the other way counts as inactive or inconclusive. % is scaled to controls: 0 for no effect and ±100 for the full control effect.

SMILES	DT40 TDP1 CPT	Giardia kill	TDP1 cell noCPT	ELG1 DNA repair	TDP1 block	IL1B secr inh
CCOC(=O)C(C)On1c(-c2ccccc2)nc2ccc([N+](=O)[O-])cc21 (stereo not given)	?	10	18µM*	?	7%	-15
Cc1noc(C)c1C(=O)N1CCC2(CCN(Cc3ccc(C#N)cc3)CC2)CC1	-6%	.	?	.	.	.
COc1ccccc1-c1cc(C(=O)N/N=C/c2ccoc2)c2ccccc2n1	?	28	7.3µM*	?	4%	28
O=C(Nc1ccc(F)c(F)c1)c1ccc(=O)n(Cc2ccc(F)cc2)c1	?	.	?	.	5%	.
CC(C)(C)OC(=O)C[C@@H]1C/C=C\C[C@@H](CC(=O)N(CCO)Cc2ccccc2)C(=O)N[C@@H](c2ccccc2)COC1=O	?	2	23µM*	15µM*	0%	0
N[C@@H](Cc1cc(-c2ccc(Cl)cc2Cl)cc(CP(=O)(O)O)c1O)C(=O)O	-32%	.	-21%	.	4%[56.1 µM]	.
CCCc1cc(=O)n2[nH]c(NC(=O)c3ccc(C(C)(C)C)cc3)nc2n1	-4%	.	-4%	.	9%	.
CCCCOC(=O)c1ccc(NC(=O)COC(=O)CN2C(=O)NC3(CCCC3)C2=O)cc1	4%	1	7%	.	.	30
CC1CC(C)CN(C(=O)c2nn(C)c3c2CSc2ccccc2-3)C1 (stereo not given)	?	-19	23µM*	?	.	-28
Cc1cnc(C(=O)Oc2c(C)ccc(C)c2C)cn1	-7%	36	3%	7%	0%	-2
O=C(CCNC(=O)c1ccccc1Cl)NCC(c1ccc(F)cc1)N1CCOCC1 (stereo not given)	2%	-19	-1%	1%	-12%	7
CCCC1=C(C(=O)OCC)C(c2cc(Cl)cc(OC)c2OCC(=O)OCC)NC(=O)N1 (stereo not given)	?	-11	23µM*	?	2%	6
CC(C)Sc1cc(N2CCOCC2)nc(-c2ccc(Cl)cc2)n1	?	10	?	1%	0%	-13
O=C(C1=C[C@H](c2ccccc2)C[C@H](OCc2ccc(CO)cc2)O1)N1CCN(Cc2ccccc2)CC1	?	2	?	?	5%	-60*
O=C(O)CCn1c(=S)n(CCC(=O)O)c2ccccc21	0%	-11	22%	6%	-3%	7
Cc1cc2c3c(c1)C(C)CC(C)(C)N3C(=O)C2=O (stereo not given)	23µM*	-3	?	-11%	3%	-2
NC(=S)NN=C1c2ccccc2-c2cc(Br)ccc21	5.2µM*	-19	3.7µM*	.	.	-5
CCN(CC)CCC(c1ccc2c(c1)OCO2)c1c(O)cc(OC)cc1OC (stereo not given)	21µM*	-15	18µM*	0%	14%	-26
CC(/C=N/NC(=O)c1n[nH]c2c1CCC2)=C\c1ccccc1	1.2µM*	-5	1.3µM*	?	5%	63
Cc1cc(C)cc(N(C(=O)CNC(=O)c2ccco2)C(C(=O)NC2CCCCC2)c2cccnc2)c1 (stereo not given)	-3%	14	-23%	8%	-16%	3
COc1cc(C2Oc3nc(SC)nnc3-c3ccccc3N2C(C)=O)cc(Cl)c1OC (stereo not given)	8%	.	7%	.	.	.
Clc1cccc(N2CCN(c3nnnn3-c3ccccc3)CC2)c1	-13%	25	-3%	-10%	0%	13
CCc1ccccc1NC(=O)COC(=O)c1c(C)nsc1NC	7.3µM*	13	2.9µM*	0%	0%	15
CN(CC(=O)Nc1cccc(F)c1)C(=O)C1(c2ccccc2)CC1	-9%	2	4%	-13%	2%	-5
COc1ccc(NC(=O)CCc2nc3ccccc3c(=O)[nH]2)cc1S(=O)(=O)N1CCCCC1	-26%	-1	-26%	26µM*	-5%	6
SMILES	DT40 TDP1 CPT	Giardia kill	TDP1 cell noCPT	ELG1 DNA repair	TDP1 block	IL1B secr inh
C#CCn1c(=NC(=O)c2cccs2)sc2cccc(OC)c21	?	?	13µM*	-9%	-6%	51
COC(=O)c1ccc(NC(=O)CSc2nc3ncccc3[nH]2)cc1	-21%	0	21µM*	13%	7%	22
COc1c2c(c3c(c1OC)c(=O)c1ccccc1n3C)OCO2	?	-3	?	.	.	6
CC(C)c1nc2ccc(C(=O)NCc3ccccc3Br)cc2o1	?	.	16µM*	.	5%	.
Cn1ncc2c(N3CCC(Cc4ccccc4)CC3)ncnc21	?	6	16µM*	?	-3%	17
Cc1nc2nc(NC(=O)CC(C)C)[nH]n2c(=O)c1Cc1ccccc1	-12%	.	-11%	.	2%	.
N#Cc1ccc(Oc2ncccn2)cc1	-18%	5	-8%	.	.	14
C[N+]1=C(/C=C/Nc2ccccc2Cl)C(C)(C)c2ccccc21	23µM*	-2	12µM*	-3%	9%	-6
CC1=C(NCCc2ccccc2)CCC1=O	21µM*	-2	21µM*	6%	8%	38
COc1ccccc1CCNC(=O)c1cc2ccccn2n1	?	.	?	.	5%	.
CCOc1ccc2c(c1)sc1nc(=O)n(-c3ccc(Cl)c(Cl)c3)c(=O)n12	-6%	.	-12%	.	.	.
CN(C)c1ccc(CC(=O)c2nc3ccccc3s2)cc1	16µM*	-21	?	?	-1%	35
Cc1cccc(N2CCN(CCCNc3ncnc4onc(-c5ccc(F)cc5)c34)CC2C)c1 (stereo not given)	?	.	21µM*	.	6%	.
Cc1ccccc1-c1nc2cc(Cl)ccc2o1	-15%	-17	1%	?	-1%	35
Cc1onc(-c2ccccc2Cl)c1C(=O)Nc1nnc(-c2ccc(F)cc2)s1	-4%	4	-27%	-2%	-3%	6
Cc1cccc(N2CCN(CCCNc3ncnc4onc(-c5ccc(Cl)cc5)c34)CC2C)c1 (stereo not given)	?	.	21µM*	.	4%	.
N#CCSc1ncnc2c1cnn2CCO	17%	-2	-8%	-15%	4%	6

Compound activity as filed in PubChem.
